What all share (assay): NCI-60 one-dose screen, 48 h (100 = growth as untreated, 0 = no growth, -100 = all killed)
Common to all, as to details: 10 µM unless noted

The test system of experiment [1] is DU-145 prostate.
The test system of experiment [2] is K-562 leukemia.
Experiment [3] deals with MALME-3M melanoma.
Experiment [4] has as its system MDA-MB-231 breast.
In experiment [5] the test system is RXF 393 renal.
The subject of experiment [6] is SF-268 CNS.
Experiment [7] has as its system SF-539 CNS.
Experiment [8] concerns UACC-257 melanoma.
Experiment [9] relates to M14 melanoma.
The test system of experiment [10] is HCT-15 colon.
In experiment [11] the test system is HT29 colon.
The test system of experiment [12] is SNB-19 CNS.
Experiment [13] deals with U251 CNS.
Experiment [14] has as its system PC-3 prostate.
Experiment [15] deals with SK-MEL-5 melanoma.
For experiment [16], the system named is UACC-62 melanoma.
Experiment [17] has as its system LOX IMVI melanoma.
Experiment [18] relates to SK-MEL-28 melanoma.
Experiment [19] concerns SNB-75 CNS.

Molecules are shown by their SMILES. This is part of a sample that, as a whole, favours compounds with a hit. Of some 83,000 tested, about 20% had one in any assay.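 Testing used 96-well plates and a 48-hour single-concentration exposure. Example: -40 means 40% of the starting cells died.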 Values without a mark were called inactive. The source made the active and inactive calls. How the source made its calls: active means growth percent below 10; inactive means the rest.

Turning to `CCN(C(=O)Nc1cccc2ccccc12)c1ccccc1`, the growth in experiment [1] is 107%; in [2], 89.3%; in [3], 90.6%; in experiment [4] it was 105%; in experiment [5], 120%; in experiment [6] it was 104%. In addition, the growth in [7] is 93.5%; in experiment [8], 112%; in [9] it was 106%; in experiment [10], 90.8%; in [11] it was 103%; in experiment [12], 102%. Further, the growth in [13] was 97.7%; in experiment [14], 85.9%; in [15], 95.5%; in [16], 80.5%; in experiment [17], 102%; in experiment [18], 112%.

For `CC1=C(C(=O)Nc2ccc(F)cc2)C(c2ccc(C)cc2)C2=C(CC(C)(C)CC2=O)N1` (configuration not stated), the growth in experiment [1] is 106%; in [2], 93.3%; in experiment [3], 102%; in experiment [4], 86.6%; in experiment [5], 92.1%; in [6], 88%. Also, the growth was 93.3% in experiment [7]; 98.5% in experiment [8]; 101% in experiment [9]; 94% in [10]; 55.7% in [19]; 92.5% in experiment [12]. Besides, the growth was 88.8% in [13]; 75.3% in experiment [14]; 94.1% in experiment [15]; 86.4% in experiment [16]; 90% in experiment [17]; 97.1% in experiment [18].

For `Nc1n[nH]c2ccc([C@@H]3Nc4c(F)cc5[nH]ncc5c4[C@H]4C5CCC(C5)[C@@H]34)cc12` (some centres not stated), the growth in [1] was 3.59% (active); in experiment [2], 13.9%; in experiment [3] it was 32.7%; in experiment [4], 4.87% (active); in experiment [5], -0.647% (active); in experiment [6], 36.1%. Besides, the growth in experiment [7] is -39% (active); in experiment [8] it was 62.1%; in experiment [9], 9.46% (active); in [10], 19.8%; in [19], 7.8% (active); in [12], 27.9%. Moreover, the growth in experiment [13] is 14.3%; in experiment [14], 22.8%; in [15], 4.3% (active); in experiment [16], 38.1%; in [17], 20.3%; in experiment [18], 49.2%.

Consider `Cc1cc(N=Nc2ccc(-c3ccc(N=Nc4ccc(O)c(C(=O)O)c4)cc3)cc2)c(N)c(N=Nc2ccc(C(=O)O)cc2)c1N`, for which the growth is 110% in experiment [1]; 75.1% in experiment [2]; 95.2% in experiment [3]; 102% in experiment [4]; 94.7% in experiment [5]; 98.7% in experiment [6]. Moreover, the growth in experiment [7] is 93.2%; in experiment [8] it was 110%; in [9] it was 86.5%; in [10], 74.8%; in [19] it was 82.5%; in [12], 95.5%. Also, the growth in experiment [13] is 88.4%; in experiment [14] it was 78.1%; in experiment [15] it was 87%; in [16], 71.2%; in experiment [17], 93.9%; in experiment [18], 80.6%.

Take `Cc1cc(C)cc(CCCCCCCCCCCCCCCCCC(=O)O)c1`: the growth is 108% in [1]; 115% in [2]; 108% in experiment [3]; 120% in [4]; 107% in [5]; 103% in experiment [6]. Moreover, the growth is 106% in experiment [7]; 106% in experiment [8]; 98% in experiment [9]; 102% in [10]; 110% in [11]; 97.2% in experiment [19]. Besides, the growth in [13] is 110%; in experiment [14] it was 106%; in experiment [15], 102%; in experiment [16], 106%; in experiment [17], 104%; in experiment [18], 119%.

`O=C(c1ccc(C(F)(F)F)c(Cl)c1)N(Cc1ccc(Cl)cc1)c1ccc(-c2cc(C(F)(F)F)[nH]n2)c(O)c1`: the growth is 12.8% in experiment [1]; 7.36% (active) in [2]; 1.34% (active) in experiment [3]; -35.7% (active) in [4]; -9.88% (active) in experiment [5]; 7.06% (active) in experiment [6]. The growth is 2.09% (active) in experiment [7]; 10.3% in experiment [8]; 10.9% in experiment [9]; 7.04% (active) in experiment [10]; 5.34% (active) in [11]; 10.3% in [19]. Further, the growth in experiment [13] was 4.18% (active); in [14], 11.2%; in experiment [15], -42.9% (active); in [16] it was 14.5%; in experiment [17], 4.7% (active); in experiment [18], 30.8%.

`COc1ccc(C(=O)c2c(N)nc3n2CCCC3)cc1OC`: the growth in [1] is 107%; in experiment [2] it was 90.6%; in experiment [3] it was 99.9%; in [4], 115%; in experiment [5] it was 111%; in experiment [6] it was 106%. Besides, the growth in experiment [7] is 102%; in experiment [8] it was 100%; in experiment [9] it was 103%; in experiment [10], 98.4%; in experiment [11], 94.7%; in experiment [12], 110%. In addition, the growth in experiment [13] is 98.5%; in [14], 101%; in [15] it was 100%; in experiment [16], 109%; in [17], 97%; in experiment [18], 108%.

As for `CCCCCCCCCCCCCCC(C(=O)OCC)C(=O)OCC`, the growth in [1] was 110%; in [2], 121%; in [3] it was 92.8%; in [4] it was 101%; in [5], 113%; in experiment [6], 110%. For the same compound, the growth in experiment [7] is 105%; in [8] it was 106%; in experiment [9], 108%; in [10], 99.5%; in [11], 115%; in experiment [19], 94.7%. For the same compound, the growth is 104% in experiment [13]; 108% in experiment [14]; 99.3% in experiment [15]; 101% in [16]; 119% in [17]; 102% in [18].

With `C#CC[C@@H]1C[C@]2(C)[C@H]3CC[C@@H]4[C@H]5C(C(=C)C)CC[C@]5(C(=O)NCCN(CCN)CCN)CC[C@@]4(C)[C@]3(C)CC[C@H]2C(C)(C)[C@H]1OC(C)=O` (some centres not stated), the growth in [1] is 95.1%; in experiment [2], 2.56% (active); in experiment [3], 85.7%; in experiment [4], 33%; in [5], -66.1% (active); in [6] it was 87.6%. Also, the growth in experiment [7] was 95.2%; in experiment [8] it was 109%; in experiment [9], 91.3%; in experiment [10], -52.9% (active); in [19] it was 103%; in [12], 69.8%. Moreover, the growth is -28.4% (active) in experiment [13]; 79.9% in experiment [14]; 96.5% in experiment [15]; 103% in experiment [16]; 65.5% in experiment [17]; 105% in [18].

The values are drawn from PubChem BioAssay (NCI).
